SARS PLP yeast – qHTS of Yeast-based Assay for SARS-CoV PLP | S. cerevisiae expressing SARS-CoV PLpro, growth rescue | Potency, µM (titrated, usually from 32.9 µM), inactives show at the highest dose activity, positive = growth rescue, most hits filed as activators | hit rate 0.19% among 330,000 | AID 485353, 2010; calls by dose curve; note: potency is the fitted concentration of half-maximal effect; 0% is about no effect; nearly all actives have a fitted effect of over 55% in size
Pf growth 48h – Primary qHTS for delayed death inhibitors of the malarial parasite plastid, 48 hour incubation. P. falciparum luciferase growth in erythrocytes, 48 h. Potency, µM (series often up to 28.7 µM), inactives show at the top dose activity change, negative = inhibition, actives largely listed as inhibitors. hit rate 5.9% among 310,000; note: potency is the fitted concentration of half-maximal effect; % is set by controls: 0 for no effect and ±100 for the full control effect
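First compound was added to culture medium, then infected red cells at 0.1% parasitemia and 2% hematocrit (final). After incubation at 37 C under 5% CO2, luciferase detection reagent was dispensed and light output recorded.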
AMA1 RON2 block – qHTS for Inhibitors of AMA1-RON; Towards Development of Antimalarial Drug Lead: Primary Screen. Plasmodium falciparum AMA1 (3D7) - RON2 peptide interaction. AID 720542, 2013. AlphaScreen AMA1-biotinylated RON2 peptide binding. Potency, µM (highest dose often 58.2 µM), for the others: at the highest dose activity change, negative = inhibition, actives largely listed as inhibitors. hit rate 0.2% among 360,000;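 note: potency is the fitted concentration of half-maximal effect; 0% = vehicle wells and -100% = peptide control; nearly all actives have a fitted effect of over 45% in size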
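AMA1 (3D7) with his tag at 25 nM final met compounds first, then biotinylated RON2 peptide at 25 nM; detection used donor plus acceptor beads, 10 µg/mL apiece, read by AlphaScreen after 30 min at room temperature.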
Shiga toxin inh – A qHTS for Small Molecule Inhibitors of Shiga Toxin; Vero cells, Shiga toxin protein synthesis inhibition reporter; inhibition, % at 38.7 µM; hit rate 9.2% among 290,000; AID 2315, 2010; in the data active = inhibition mostly above about 28%, no sharp cut-off; inactive = mostly below about 43%; note: 0% is about no effect
Pf growth 96h – Primary qHTS for delayed death inhibitors of the malarial parasite plastid, 96 hour incubation; AID 504834, 2011; P. falciparum luciferase reporter growth, 96 h; Potency, µM (doses to about 28.7 µM), without a hit: at the top dose activity change, negative = inhibition, actives largely listed as inhibitors; hit rate 6.9% among 320,000; note: potency is the fitted concentration of half-maximal effect; % is set by controls: 0 for no effect and ±100 for the full control effect
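Parasite growth measured via integrated firefly luciferase reporter in P. falciparum. Infected erythrocytes at 2% hematocrit, 0.05% parasitemia final were treated 96 hours at 37 C under 5% CO2, and luminescence was read.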
CHX counter – Cycloheximide Counterscreen for Small Molecule Inhibitors of Shiga Toxin. cell reporter, cycloheximide protein synthesis inhibition counterscreen. max response, %. hit rate 12% among 300,000; in the data active = max response mostly above about 13%, no sharp cut-off; inactive = mostly below about 14%; note: read at 38.3 µM for the half of the compounds with a filed dose; 0% is about no effect
* = called active by the depositor; ? = inconclusive; nt = no result shown; [ ] = remark or other dose. The list is not random: actives were taken first. Their share in the collection is about 19%. Unless noted, calls come from the whole dose curve; as a rule, active = well fitted curve in the direction sought with a large enough effect; inconclusive = small, poorly fitted or top-dose-only effect, or another doubt; inactive = no such curve, though single readings can be large; an effect the other way counts as inactive or inconclusive.

SMILES	SARS PLP yeast	Pf growth 48h	AMA1 RON2 block	Shiga toxin inh	Pf growth 96h	CHX counter
CCSc1nnc(Nc2ccccc2)s1	0.8%	76.7%	-0.9%	90.2*	-5.3%[5.75 µM]	33.5*
O=C(CSc1nc2c(c(C(F)(F)F)n1)CCc1ccccc1-2)NCc1ccccc1	?	-11.0%	2.3%	17.0	21.1%	2.8
COc1ccc(OCc2cc(C(=O)NCc3nc(C)cs3)no2)c(Cl)c1	-10.7%	26.6%	-11.5%	98.1*	?	52.1*
O=C(Nc1ccc(F)cc1)C1CCCN(S(=O)(=O)c2cccc3nonc23)C1 (configuration not stated)	9.5%	-20.2%	-5.2%	-6.3	3.7µM*	-0.7
CC[N+](CC)(CC)C/C(N)=N/O	-1.9%	-13.3%	-10.1%	-3.4	?	-2.6
CCC(=O)Nc1cccc(-n2nnnc2SCC(=O)N2CCCCC2)c1	0.2%	6.2%	0.0%	27.4	-8.8%	17.5*
N#C/C(=C\c1cc(Cl)c(OCc2ccc(Cl)cc2)c(Cl)c1)C(N)=O	-0.8%	12.1%	nt	52.7*	91.6%	29.8*
Cc1cc(C)nc(SCC(=O)c2ccc(C)c(C)c2)n1	-1.8%	-0.2%	-10.4%	25.4	9.28µM*	10.7*
COc1nc(N)nc(NC23CC4CC(CC(C4)C2)C3)n1	-1.8%	?	-8.4%	20.6*	16.5%	15.4*
Cc1ccc(-n2c(C)cc(/C=N/NC(=O)CC3(C)OCCO3)c2C)c(C)c1	-11.0%	9.28µM*	89.4%	15.2	-22.8%	8.7
CC(=O)Nc1ccc(NC(=O)C(C)Sc2nnc(-c3cccs3)o2)cc1 (configuration not stated)	-1.1%	0.0%	20.0%	-10.3	34.5%	-1.7
CCOc1ccc(Cc2n[nH]c(=S)n2Cc2ccccc2)cc1	0.0%	-38.4%	78.1%	-2.1	34.8%	8.2
NC(=O)C1CCN(C(=O)CCC(=O)N2CCOc3ccc(Cl)cc32)CC1	2.3%	10.8%	-3.3%	2.4	?	-0.5
Cn1cc(/C=C2\SC(=O)N(c3ccc(O)cc3)C2=O)c2ccccc21	-2.2%	?	-8.9%	90.6*	?	44.9*
Cn1nc(C(=O)N2CCN(S(=O)(=O)/C=C/c3ccccc3)CC2)c2ccccc2c1=O	7.5%	?	4.8%	16.5	?	-4.4
COC(=O)CNC(=O)C(=O)OC	nt	nt	nt	15.5	nt	-4.9
CCc1ccc(CN(C)C(=O)CCc2nnc(COc3ccccc3)o2)cc1	-0.9%	-13.5%	-3.0%	80.8*	?	29.7*
O=c1[nH]c2cc3c(cc2cc1CN(CC1CCCO1)S(=O)(=O)c1ccccc1)OCCO3 (configuration not stated)	9.4%	?	-0.2%	-16.4	?	2.1
CC(C)(C)c1ccc(C(=O)NNc2cc(N3CCOCC3)nc(N3CCOCC3)n2)cc1	-0.2%	11.7µM*	11.9%	9.5	-20.2%	0.8
Cc1nc(NC(=O)/C=C/c2ccccc2)sc1C(=O)N1CCCCC1	-0.6%	-9.1%	4.0%	25.4	?	9.0
CCCCC(=O)Nc1ccc(NC(=O)CC)cc1OC	2.5%	-9.8%	11.0%	-0.1	nt	4.0
Cc1ccc(/C=N/NC(=O)c2ccco2)s1	0.7%	84.9%	14.2%	71.1*	153.8%	53.0*
Cc1nc(Cc2nnc(SCC(=O)N3c4ccccc4NC(=O)C3(C)C)o2)cs1	nt	nt	-5.2%	nt	nt	nt
Nc1c(-c2cccc([N+](=O)[O-])c2)nc2ccccn12	-24.5%	142.1%	9.7%	81.8*	0.3%	112.5*
CC(C)c1ccc(NC(=O)CSc2n[nH]c(=O)n2-c2cccnc2)cc1	0.2%	-3.3%	-4.7%	-11.0	13.1µM*	-1.9
